Screens (PubChem)
JMJD2A Tudor inh: JMJD2A Tudor domain (human) inhibition; O75164; AlphaScreen JMJD2A-Tudor / H3K4me3 peptide binding; Potency, µM (series often up to 114 µM), hits mostly inhibitors; 4.4% of 390,000 active; further: nearly all actives have a fitted effect of over 50% in size
Sfp inh: inhibitors of Bacillus subtilis Sfp phosphopantetheinyl transferase. Biochemical Sfp PPTase activity, qHTS. Potency, µM, usual class: inhibitors. 3.5% of 310,000 active. AID 1490;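 further: the enzyme is Sfp with the accession as filed and its product quenches rhodamine fluorescence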
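Buffer: 50 mM Hepes-Na pH 7.6, 10 mM MgCl2, 0.01% Nonidet P-40, 0.01% BSA. Enzyme 15 nM, pre-exposed to compound 15 min; substrates then added and fluorescence change tracked over 30 min.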
L3MBTL1 block: inhibitors of human L3MBTL1. AID 485360. AlphaScreen L3MBTL1–H3K9me1 peptide binding. Potency, µM (series often up to 57.1 µM), most hits filed as inhibitors. 0.66% of 230,000 active. Q9Y468; further: nearly all actives have a fitted effect of over 60% in size
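AlphaScreen proximity signal between nickel-chelate acceptor and streptavidin donor beads (final 10 ug/mL) reports binding of 50 nM L3MBTL1 to 75 nM biotin-H3 K9me1 peptide; complex incubated with compounds 30 min at room temperature; cefsulodin titration as control.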
G9a block: blocks human histone lysine methyltransferase G9a | AID 504332 | 8.8% of 350,000 active | G9a H3K9 monomethylation, AlphaScreen, 2 h | Potency, µM (doses to about 102 µM), actives largely listed as inhibitors; further: nearly all actives have a fitted effect of over 75% in size
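Step 1: enzyme (final 20 nM) with compound, 15 min RT. Step 2: substrate peptide 500 nM and SAM 20 uM, 2 h RT. Step 3: anti-H3K9me1 antibody and AlphaScreen beads, 10 min, then plate read.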
HP1b chromo inh: blocks HP1-beta chromodomain binding to methylated histone tails. AID 540317. AlphaScreen HP1-beta / biotin-H3K9me3 peptide binding. P83916. Potency, µM (titrated, usually from 114 µM), usual class: inhibitors. 0.56% of 390,000 active; further: nearly all actives have a fitted effect of over 70% in size
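HP1-beta protein (50 nM final) preincubated 30 min at room temperature with biotinylated H3(1-18)K9me3 peptide (50 nM) in PBS pH 7.4, 0.01% Tween-20, then compound added for 30 min. AlphaScreen streptavidin donor/nickel chelate acceptor beads (10 ug/mL final), 30 min dark, luminescence read.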
BAZ2B block: inhibitors of human BAZ2B bromodomain; 4.4% of 360,000 active; AlphaScreen BAZ2B-H3K14Ac peptide displacement; Potency, µM (highest dose often 114 µM), most hits filed as inhibitors; further: nearly all actives have a fitted effect of over 60% in size
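AlphaScreen luminescence quantifies BAZ2B engagement of H3K14Ac peptide; the protein and biotinylated peptide are both at 50 nM final, buffer PBS pH 7.4 with 0.01% Tween-20, all steps at room temperature.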
A number is an active result; – = inactive; ? = inconclusive; · = no result given; ! = not active in a repeat; [ ] = another dose, or the depositor's remark. An excerpt weighted towards active compounds, which were near 12% of everything screened. The call rests on the fitted dose curve; in most records, active means well fitted curve in the direction sought with a large enough effect; inconclusive means small, poorly fitted or top-dose-only effect, or another doubt; inactive means no such curve, though single readings can be large; an effect the other way counts as inactive or inconclusive.

SMILES | JMJD2A Tudor inh | Sfp inh | L3MBTL1 block | G9a block | HP1b chromo inh | BAZ2B block
COc1ccccc1CNC(=O)CSc1nc(=O)[nH]c2c1CCC2 | – | · | · | – | – | –
CCOC(=O)C1Nc2ccc(C)cc2C2C=CCC12 (configuration not stated) | 56µM | · | · | · | – | ·
COc1ccc(NC(=S)Nc2ccc(Oc3ccccc3)cc2)cc1 | – | – | – | – | – | –
O=C(Cn1ncc2ccc(Cl)cc21)NCc1ccc(F)cc1 | – | · | · | – | – | –
CCCNc1ccc(-c2nc(-c3ccncc3)no2)cc1[N+](=O)[O-] | – | · | · | – | – | –
COc1ccc(Cl)cc1NC(=O)c1ccc2c(SCC(=O)O)c3c(nc2c1)CCCC3 | – | – | · | 50µM | ? | –
CCOC(=O)c1ccc(NC(=O)CS(=O)(=O)Cc2nc(-c3ccc(C)cc3)oc2C)cc1 | – | · | · | – | – | –
N#Cc1cccc(N=Cc2c(O)ccc3ccccc23)c1 | 35µM | – | – | 1.4µM | – | –
COc1cccc(CNC(=O)C2CCCN(S(=O)(=O)c3ccc4c(ccn4C)c3)C2)c1OC (configuration not stated) | – | · | · | – | – | –
COc1ccc(NC(=O)CSc2nnc(C3CC3)n2C)cc1 | 10µM | – | – | – | – | –
Nc1nc2ccc(C(=O)Nc3ccc(N4CCOCC4)cc3)cc2s1 | ? | · | – | · | – | ·
CCc1cc2ccc(C)cc2nc1SCC(=O)N1CCN(C(=O)c2ccco2)CC1 | 89.1µM | ? | · | ? | ? | ?
O=C1CNC(=S)N1CCc1ccc(O)c(O)c1 | ? | 45µM | · | 10µM | – | –
O=C(CN(Cc1cccs1)C(=O)c1csnn1)NC1CCCC1 | 79.4µM | – | – | – | ? | –
CNC(=O)/C(C#N)=C\c1ccc(CNS(=O)(=O)c2ccccc2)o1 | – | – | – | – | – | –
CCOc1ccc(N2C(=O)CC(NCC#N)C2=O)cc1 (configuration not stated) | – | 56µM | – | · | – | –
CCCCC[C@@H]1C=C(C(=O)O)[C@H](c2ccc(C)cc2)N1S(=O)(=O)c1ccc(C)cc1 | 89µM | · | – | · | – | ·
O=C(Cn1c(-c2cccs2)cc2cc(Cl)ccc21)N1CCN(c2ccccc2F)CC1 | ? | · | · | – | – | –
Cc1cccc(Oc2cc(NC(=O)Cn3cnc([N+](=O)[O-])n3)cc([N+](=O)[O-])c2)c1 | ? | – | – | 14µM | – | ?
COc1ccc(C(=O)NNC(=O)Cc2nc3nc(C)cc(C)n3n2)cc1 | – | – | · | 0.35µM | – | –
CCOC(=O)c1ccc(-n2c(CN3CCC(O)CC3)nc3ccc([N+](=O)[O-])cc3c2=O)cc1 | – | 18µM | · | 13µM | – | ?
Cc1cnn(CCC(=O)NNC(=S)Nc2ccccc2)c1 | – | – | – | – | – | –
CCCCC(c1nnnn1CCOC)N1CCN(c2cccc(OC)c2)CC1 (configuration not stated) | –[11.4 µM] | – | – | 45µM | – | 50µM
S=C(c1ccccc1)N1CCN(c2ccccc2)CC1 | – | · | · | · | ? | ·
Cc1cccc(-c2c3c(=O)n(C)c(=O)n(C)c3cn2CC2CCCO2)c1 (configuration not stated) | – | – | – | 40µM | – | –
SMILES | JMJD2A Tudor inh | Sfp inh | L3MBTL1 block | G9a block | HP1b chromo inh | BAZ2B block
CC(=O)N(C)C | · | – | · | – | · | ·
CCC(C)N(C(=O)CSc1nc2ccc(OC)cc2[nH]1)C1CCS(=O)(=O)C1 (configuration not stated) | – | · | – | 39.8µM | – | –
CCCCCCC/C=N/Nc1nnc(Cc2ccccc2)c(=O)[nH]1 | ? | – | · | – | – | ?
COCCn1nnnc1CN1CCN(C(=O)c2ccco2)CC1 | – | – | · | – | – | –
CC(C)Oc1ccc(C(=O)/C=C2/C(=O)Nc3ccccc32)cc1 | ? | – | · | 40µM | – | ?
COCCN(CCOC)Cc1c(O)ccc2c1O/C(=C\c1ccco1)C2=O | – | 39.8µM | · | 4.47µM | – | 70.8µM
CC(C)[C@H](N)c1nnc2n1N=C(c1ccc(Cl)cc1)CS2 | – | – | · | ? | – | –
O=C(C1CC1)N1CCN(Cc2ccccc2)CC1 | – | · | · | · | – | ·
COc1cc(/C=C/C(=O)CC(=O)/C=C/c2ccc(O)c(OC)c2)ccc1O | ? | 45µM! | – | – | – | 40µM
COC(=O)C/C=C1\c2ccccc2C(OC)C1C (configuration not stated) | · | – | · | · | · | ·
Cc1ccc(C)c(NC(=S)N2CCN(c3ccccn3)CC2)c1 | – | – | – | · | – | –
c1cncc(-c2noc(-c3ccco3)n2)c1 | – | – | – | – | – | –
O=C(CCN1C(=O)/C(=C\C=C\c2ccccc2)SC1=S)Nc1ccc(C(=O)O)cc1 | 22µM | ? | · | 32µM | 50µM | 16µM
CCN(CC)c1ccc(/C=N/NC(=O)CNC(=O)c2ccc3c(c2)OCCO3)cc1 | – | – | · | 45µM | – | –
COc1ccc(/C=N/n2cnc3c(sc(=S)n3-c3ccccc3)c2=O)cc1 | – | – | · | – | – | –
COc1ccccc1N=C1SCC(=O)N1c1ccccc1OC | – | 4.47µM | – | 28.2µM | ? | –
Cc1ccc(C(=O)N2CCC(N3CCN(Cc4ccc(F)cc4)C(=O)C3=O)CC2)cc1 | – | · | · | – | – | –
N#Cc1ccc(S(=O)(=O)N2CCN(S(=O)(=O)c3ccc4c(c3)OCCO4)CC2)cc1 | – | · | · | · | · | ·
CC(Oc1ccccc1)C(=O)Nc1ccccc1C(=O)OCc1cc(=O)n2nc(C(C)C)sc2n1 (configuration not stated) | – | · | · | – | – | –
COC(=O)[C@]1(C)N[C@H](c2ccc(-c3ccc(Cl)c(Cl)c3)c(OC)c2)[C@@H]2C(=O)N(C)C(=O)[C@@H]21 | 89.1µM | · | – | ? | – | –
COc1cc(-c2nc3ccc(C)cn3c2Nc2ccc(Cl)cc2)ccc1O | ? | · | · | ? | – | –
Cc1cc(C)nc(SCNC(=O)c2ccc(F)cc2)n1 | – | 50µM | – | ? | – | –
O=C1C=C(c2ccccc2)OC2(CCCC2)O1 | – | – | – | ? | – | –
COc1ccc(NC(=O)/C(C#N)=C/c2ccc(Br)o2)cc1 | ? | ? | 31.6µM | –[12.7 µM] | – | 50.1µM
CCN(CC)C(=O)C1CCCN(Cc2ccc3c(c2)OCO3)C1 (configuration not stated) | 7.08µM | – | · | 8.91µM | – | ?
CCN(CC)CCNC(=O)c1ccc2c(c1NCCO)C(=O)c1ccccc1C2=O | ? | – | – | 39.8µM | ? | 39.8µM
Cc1csc2nc(COC(=O)c3ccc(Cl)c([N+](=O)[O-])c3)cc(=O)n12 | 28.2µM | · | – | – | – | –
Cc1cc2oc(=O)cc(CN3CCCCC3)c2cc1C | – | – | · | – | – | –
COc1cccc(C2C=C(c3ccc(C)c(C)c3)Nc3nnnn32)c1OC (configuration not stated) | – | · | · | – | – | –
COC(=O)c1cc2n3ccccc3c(C)c(-c3ccccc3)c-2c1C(=O)OC | ? | – | · | 44.7µM | ? | 44.7µM
